Measured values: article PMC5540273 (PLoS ONE, 2017)

Legend:
Settings in all cases: concentration: 1 μM, replicates: in singlicate; n = 1
[1] = system: MAST1
[2] = system: T1, MEK1
T1 construct: gene MAP2K1

[3] = system: T2, MEK2
T2 construct: gene MAP2K2

[4] = system: T3, MEK3
T3 construct: gene MAP2K3

[5] = system: T4, MEK4
T4 construct: gene MAP2K4

[6] = system: T5, MEK5
T5 construct: gene MAP2K5

[7] = system: T6, MEK6
T6 construct: gene MAP2K6

[8] = system: MELK
[9] = system: MERTK
[10] = system: MET
[11] = system: T7, MINK
T7 construct: gene MINK1

[12] = system: MKK7
[13] = system: MKNK1
[14] = system: MKNK2
[15] = system: T8, MLCK
T8 construct: gene MYLK3

[16] = system: T9, MLK1
T9 construct: gene MAP3K9

[17] = system: MLK2
[18] = system: MLK3
[19] = system: MRCKA
[20] = system: T10, MRCKB
T10 construct: gene CDC42BPB
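Note: KINOMEscan kinase panel screen.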

| SMILES | %Inh [1] [%] | %Inh [2] [%] | %Inh [3] [%] | %Inh [4] [%] | %Inh [5] [%] | %Inh [6] [%] | %Inh [7] [%] | %Inh [8] [%] | %Inh [9] [%] | %Inh [10] [%] | %Inh [11] [%] | %Inh [12] [%] | %Inh [13] [%] | %Inh [14] [%] | %Inh [15] [%] | %Inh [16] [%] | %Inh [17] [%] | %Inh [18] [%] | %Inh [19] [%] | %Inh [20] [%] |
| --- | --- | --- | --- | --- | --- | --- | --- | --- | --- | --- | --- | --- | --- | --- | --- | --- | --- | --- | --- | --- |
| CCc1ccc(-c2ccc3c(c2)-c2n[nH]cc2S(=O)(=O)N3C)cc1 | 0 | 10 | 86 | 13 | 0 | 8 | 0 | 9 | 0 | 0 | 2 | 0 | 0 | 0 | 16 | 13 | 16 | 0 | 0 | 6 |
| Cc1nccc(-c2c(-c3ccc(F)cc3)ncn2CCCN2CCOCC2)n1.Cl [SB-282975] | 71 | 1 | 33 | 2 | 9 | 19 | 0 | 19 | 24 | 0 | 18 | 0 | 11 | 1 | 0 | 0 | 22 | 25 | 23 | 0 |
| COc1ccc(Nc2nccc(-c3ccc(NC(=O)c4cc5cc(F)ccc5[nH]4)cc3)n2)cc1 [GSK1229496] | 0 | 0 | 0 | 20 | 0 | 6 | 0 | 0 | 18 | 0 | 4 | 0 | 14 | 0 | 0 | 0 | 0 | 0 | 17 | 0 |
| Nc1nccc(-c2c(-c3ccc(F)cc3)ncn2C2CCN(Cc3ccccc3)CC2)n1 [SB-219980] | 4 | 7 | 9 | 19 | 38 | 28 | 21 | 15 | 0 | 0 | 32 | 0 | 0 | 0 | 5 | 11 | 8 | 0 | 0 | 20 |
| COc1ccc2cc(-c3nc(-c4ccccc4C(C)C)[nH]c3-c3ccncc3)ccc2c1 [SB-660566] | 2 | 0 | 0 | 0 | 65 | 11 | 45 | 26 | 33 | 0 | 0 | 0 | 5 | 22 | 6 | 0 | 0 | 0 | 4 | 1 |
| CCCCc1nn2ncccc2c1-c1ccnc(NC2CC2)n1 [GW684374] | 0 | 0 | 0 | 8 | 7 | 9 | 10 | 15 | 5 | 0 | 7 | 0 | 0 | 0 | 0 | 0 | 0 | 0 | 0 | 0 |
| COc1cccc(CNC(=O)NC2CCN(c3ccnc(Nc4ccc(F)cc4)n3)C2)c1 (stereo not shown) [GSK1379723] | 6 | 10 | 0 | 0 | 36 | 53 | 0 | 0 | 26 | 0 | 0 | 31 | 13 | 8 | 0 | 0 | 0 | 0 | 29 | 8 |
| Cc1cnc(N)c(/C=C/c2cncc(C(=O)NCCc3ccc(Cl)cc3Cl)c2)c1.Cl [GSK190937] | 5 | 0 | 0 | 0 | 34 | 41 | 0 | 2 | 29 | 0 | 4 | 0 | 0 | 2 | 6 | 0 | 0 | 0 | 5 | 2 |
| Cc1c(Cn2c3ccccc3n3c(=O)cc(N4CCOCC4)nc23)cccc1C(F)(F)F [GSK2306394] | 0 | 0 | 0 | 0 | 17 | 59 | 0 | 66 | 33 | 0 | 0 | 0 | 0 | 6 | 0 | 0 | 2 | 0 | 0 | 0 |
| COc1ccc(Nc2nccc(N3CCC(NC(=O)C(C)c4ccc(Cl)cc4)CC3)n2)cc1 (stereo not shown) [GSK1379812] | 0 | 0 | 0 | 0 | 5 | 10 | 0 | 0 | 22 | 0 | 51 | 0 | 36 | 5 | 0 | 0 | 0 | 52 | 20 | 0 |
| O=c1cc(N2CCOCC2)nc2n(Cc3ccccc3F)ccn12 [GSK2297428] | 0 | 0 | 0 | 0 | 0 | 0 | 0 | 0 | 42 | 0 | 8 | 0 | 0 | 0 | 0 | 0 | 0 | 38 | 4 | 0 |
| CS(=O)(=O)CCNCc1nc(-c2ccc3ncnc(Nc4ccc5c(cnn5Cc5ccccc5)c4)c3c2)cs1.Cl.Cl [GW569716] | 32 | 0 | 0 | 0 | 0 | 99.6 | 0 | 0 | 0 | 0 | 1 | 0 | 0 | 23 | 0 | 1 | 0 | 0 | 17 | 18 |
| CC(=O)c1c(C)c2cnc(Nc3ccn(C)n3)nc2n(C2CCCC2)c1=O | 0 | 0 | 0 | 13 | 0 | 0 | 4 | 1 | 0 | 0 | 8 | 0 | 0 | 0 | 0 | 0 | 21 | 0 | 0 | 5 |
| O=C(Nc1n[nH]c2cc(-c3ccsc3)ccc12)C1CC1 [SB-732932] | 36 | 11 | 16 | 17 | 18 | 50 | 0 | 0 | 14 | 0 | 67 | 8 | 0 | 54 | 65 | 3 | 0 | 0 | 13 | 0 |
| Cc1ccc(-c2nc(Nc3ccncc3)c3ccccc3n2)s1 [GSK189015] | 0 | 11 | 1 | 0 | 11 | 17 | 0 | 0 | 11 | 10 | 2 | 0 | 5 | 17 | 14 | 6 | 49 | 5 | 24 | 21 |
| Cc1ccc(NC(=O)Nc2ccccc2F)cc1-c1ccc(C(=O)Nc2ccncc2)cc1 [GSK1398477] | 0 | 0 | 0 | 0 | 26 | 37 | 0 | 14 | 31 | 0 | 0 | 0 | 4 | 0 | 11 | 4 | 17 | 33 | 17 | 30 |

| SMILES | %Inh [1] [%] | %Inh [2] [%] | %Inh [3] [%] | %Inh [4] [%] | %Inh [5] [%] | %Inh [6] [%] | %Inh [7] [%] | %Inh [8] [%] | %Inh [9] [%] | %Inh [10] [%] | %Inh [11] [%] | %Inh [12] [%] | %Inh [13] [%] | %Inh [14] [%] | %Inh [15] [%] | %Inh [16] [%] | %Inh [17] [%] | %Inh [18] [%] | %Inh [19] [%] | %Inh [20] [%] |
| --- | --- | --- | --- | --- | --- | --- | --- | --- | --- | --- | --- | --- | --- | --- | --- | --- | --- | --- | --- | --- |
| COc1nccc(-c2c(-c3ccc(F)cc3)ncn2CCCN2CCOCC2)n1 [SB-282852] | 20 | 0 | 25 | 31 | 23 | 7 | 0 | 0 | 19 | 0 | 0 | 23 | 54 | 42 | 0 | 0 | 0 | 0 | 12 | 0 |
| Cn1cncc1-c1cc2c(Nc3ccc(OCc4ccccc4)cc3)ncnc2cn1 [GW281179] | 0 | 11 | 5 | 0 | 24 | 99.2 | 0 | 0 | 0 | 0 | 0 | 11 | 0 | 47 | 0 | 0 | 0 | 15 | 21 | 0 |
| CN1c2ccc(-c3ccc(C(N)=O)cc3)cc2-c2[nH]ncc2S1(=O)=O | 0 | 41 | 17 | 16 | 0 | 24 | 0 | 10 | 46 | 14 | 53 | 3 | 0 | 0 | 0 | 19 | 26 | 3 | 0 | 3 |
| COC(=O)C(NC(=O)NC1CCN(c2ccnc(Nc3ccc(F)cc3)n2)C1)c1ccccc1 (stereo not shown) [GSK1379712] | 0 | 19 | 0 | 0 | 16 | 86 | 0 | 20 | 0 | 0 | 7 | 32 | 24 | 6 | 5 | 0 | 0 | 6 | 10 | 0 |
| NS(=O)(=O)c1cccc(N/C=C2\C(=O)Nc3ccc(S(=O)(=O)Cc4c(Cl)cccc4Cl)cc32)c1 [GSK398099] | 0 | 0 | 0 | 1 | 23 | 14 | 0 | 0 | 0 | 23 | 80 | 0 | 0 | 12 | 0 | 0 | 0 | 0 | 15 | 0 |
| COc1ccc(CSc2nnc(-c3ccc4ncsc4c3)o2)cc1C(F)(F)F | 0 | 0 | 9 | 9 | 0 | 0 | 24 | 0 | 16 | 0 | 0 | 0 | 0 | 0 | 0 | 0 | 23 | 0 | 0 | 0 |
| Cc1ccc(NC(=O)Nc2ccccc2)cc1-c1ccc(C(=O)Nc2ccncc2)cc1 [GSK1398471] | 0 | 0 | 0 | 0 | 23 | 4 | 8 | 11 | 40 | 4 | 3 | 23 | 3 | 0 | 0 | 0 | 0 | 4 | 5 | 24 |
| CNCc1ccc2nc(NC(=O)c3ccc(C(C)(C)C)cc3)cn2c1 | 50 | 32 | 27 | 8 | 30 | 34 | 11 | 0 | 5 | 6 | 53 | 8 | 17 | 10 | 14 | 8 | 0 | 6 | 6 | 14 |
| Cc1ccccc1Cn1ccn2c(=O)cc(N3CCOCC3)nc12 [GSK2269905] | 0 | 0 | 0 | 0 | 27 | 13 | 0 | 0 | 25 | 0 | 0 | 0 | 0 | 10 | 0 | 0 | 17 | 3 | 0 | 0 |
| COc1cc2ncnc(Nc3cccc(Br)c3)c2cc1OC.Cl [GI230329] | 20 | 0 | 0 | 0 | 20 | 86 | 0 | 0 | 45 | 0 | 40 | 0 | – | 56 | 19 | 0 | 0 | 24 | 8 | 0 |
| Cl.Cl.Cl.N#Cc1ccc(CCNc2nccc(-c3cccc(CN4CCNCC4)c3)n2)cc1 [GSK2137462] | 0 | 0 | 0 | 5 | 20 | 35 | 7 | 38 | 20 | 0 | 3 | 0 | 46 | 2 | 0 | 0 | 0 | 0 | 48 | 19 |
| Fc1ccc(-c2nn3cccc(F)c3c2-c2ccncc2)cc1 [GW475620] | 0 | 0 | 0 | 0 | 29 | 8 | 0 | 41 | 3 | 0 | 27 | 16 | 0 | 0 | 0 | 2 | 31 | 18 | 23 | 34 |
| c1ccc(-c2ccnc3[nH]ccc23)cc1 [SB-693578] | 44 | 49 | 29 | 10 | 28 | 45 | 0 | 0 | 15 | 0 | 19 | 0 | 0 | 25 | 0 | 0 | 0 | 0 | 15 | 0 |
| CS(=O)(=O)CCNCc1nc(-c2ccc3ncnc(Nc4ccc(OCc5ccccc5)c(Cl)c4)c3c2)cs1.Cl [GW582764] | 43 | 0 | 0 | 0 | 16 | 84 | 0 | 0 | 9 | 0 | 0 | 0 | 0 | 0 | 89 | 0 | 0 | 0 | 3 | 0 |
| CCn1c(-c2c(N)noc2C)nc2cnccc21 [SB-737856] | 0 | 0 | 2 | 0 | 0 | 32 | 70 | 0 | 1 | 0 | 0 | 0 | 0 | 12 | 0 | 0 | 0 | 1 | 8 | 1 |
